For some of these results: Measured potencies and affinities stand elsewhere. Calls of active or inactive are those of the source.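 How the source made its calls, unless noted: active means primary screen activator hit with a dose response curve and TRPC4 channel activation at any tested dose; inactive means no activation, no dose response, or not a primary hit.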
What was measured:
[1] = tested on: TRPC4 beta (transient receptor potential cation channel C4), mouse; experiment: TRPC4 cation channel opening, retest – cell-based, Fluo4 calcium, HEK293 TRPC4beta/mu-opioid, duplicates, 10 µM, confirmation (AID 2426;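 active means fluorescence ratio normalized to control raised more than 50% in primary screen plus both repeat runs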); conditions: Fluo4 calcium fluorescence, at 10 µM; active compounds read high
[2] = tested on: transient receptor potential cation channel C4 beta (TRPC4), mouse; experiment: TRPC4 cation channel opening, second retest – cell-based, second round, Fluo4, HEK293 TRPC4beta/mu-opioid, 1 µM, confirmation (AID 2461;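 active means primary screen active and over 50% activation in each of two duplicate runs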); conditions: Fluo4 calcium fluorescence, at 1 µM; active compounds read high
[3] = tested on: TRPC4 (transient receptor potential cation channel C4 beta), mouse; experiment: potentiation of DAMGO EC20 TRPC4 response – cell-based, second round, Fluo-4, HEK293 TRPC4beta/mu-opioid, 1 µM, confirmation (AID 2554;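 active means primary screen hit whose fluorescence ratio, in both repeats, exceeds the weak agonist control mean by 3 SD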); conditions: DAMGO EC20, Fluo-4 calcium flux, at 1 µM; active compounds read high
[4] = tested on: TRPC4 beta (transient receptor potential cation channel C4), mouse; experiment: potentiation of DAMGO EC20 TRPC4 response – cell-based, Fluo-4, HEK293 TRPC4beta/mu-opioid, confirmation (AID 2555;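 active means primary screen hit whose calcium fluorescence ratio, in both repeats, exceeds the weak agonist control mean by 3 SD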); conditions: DAMGO EC20, Fluo-4 calcium flux, at 10 µM; active compounds read high
[5] = biological target: Short transient receptor potential channel 4 (Mus musculus) (UniProt Q9QUQ5); experiment: blockers of DAMGO-evoked TRPC4 calcium flux – cell-based, Fluo4, HEK293 TRPC4beta/mu-opioid, confirmation (AID 2636;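 active means calcium signal cut by more than 3 SD below the full-agonist control yet still positive, in both repeats and the earlier primary screen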); conditions: at 10 µM; active compounds read high
Chain of Short transient receptor potential channel 4 (Mus musculus) (Q9QUQ5 whole entry, looked up): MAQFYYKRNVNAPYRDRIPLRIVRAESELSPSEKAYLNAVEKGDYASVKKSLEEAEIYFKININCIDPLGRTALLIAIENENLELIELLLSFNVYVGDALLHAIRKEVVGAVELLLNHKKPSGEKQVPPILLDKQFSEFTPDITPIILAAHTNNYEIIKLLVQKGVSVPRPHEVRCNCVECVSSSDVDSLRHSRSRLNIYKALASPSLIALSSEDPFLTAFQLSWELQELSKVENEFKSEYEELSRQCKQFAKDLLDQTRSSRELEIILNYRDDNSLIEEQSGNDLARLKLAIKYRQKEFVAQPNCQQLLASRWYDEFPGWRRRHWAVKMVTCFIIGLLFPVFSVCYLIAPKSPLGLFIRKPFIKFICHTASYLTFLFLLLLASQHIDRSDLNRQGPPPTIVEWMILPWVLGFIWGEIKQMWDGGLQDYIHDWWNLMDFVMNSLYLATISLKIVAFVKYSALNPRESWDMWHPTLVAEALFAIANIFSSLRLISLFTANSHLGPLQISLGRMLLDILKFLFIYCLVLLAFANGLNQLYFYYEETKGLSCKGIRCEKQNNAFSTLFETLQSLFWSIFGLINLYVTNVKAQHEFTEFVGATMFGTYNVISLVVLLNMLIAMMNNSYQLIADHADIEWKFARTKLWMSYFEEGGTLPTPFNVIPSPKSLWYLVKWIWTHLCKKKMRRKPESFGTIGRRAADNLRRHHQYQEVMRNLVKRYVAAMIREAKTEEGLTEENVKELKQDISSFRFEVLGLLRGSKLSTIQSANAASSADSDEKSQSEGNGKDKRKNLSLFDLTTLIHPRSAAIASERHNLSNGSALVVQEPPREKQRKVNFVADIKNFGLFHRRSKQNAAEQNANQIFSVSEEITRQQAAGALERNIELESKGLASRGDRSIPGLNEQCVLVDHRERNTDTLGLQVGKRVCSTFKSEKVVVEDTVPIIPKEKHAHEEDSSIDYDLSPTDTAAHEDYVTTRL

[6] = biological target: Short transient receptor potential channel 4 (Mus musculus) (UniProt Q9QUQ5); experiment: blockers of DAMGO-evoked TRPC4 calcium flux – cell-based, second round, Fluo4, HEK293 TRPC4beta/mu-opioid, 1 µM, confirmation (AID 2637;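 active means calcium signal ratio cut to more than 3 SD under the fully stimulated control mean yet still positive, in both repeats and the primary screen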); conditions: at 1 µM; active compounds read high
[7] = biological target: Short transient receptor potential channel 4 (Mus musculus) (UniProt Q9QUQ5); experiment: calcium entry via TRPC4 opening agents – cell-based, HEK293 TRPC4/mu-opioid, Fluo-4 calcium, dose response (AID 434937)
[8] = biological target: Short transient receptor potential channel 4 (Mus musculus) (UniProt Q9QUQ5); experiment: potentiation of DAMGO-evoked TRPC4 calcium signal – cell-based, HEK293 TRPC4/mu-opioid, Fluo-4 calcium, EC20 DAMGO, dose response (AID 434941;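 active means earlier screen potentiator hit that boosts the TRPC4 ion channel at some dose, with a dose response; inactive means no potentiation, no dose response, or not a prior hit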;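 further: calcium entry triggered by an EC20 dose of DAMGO at the co-expressed mu-opioid receptor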)
[9] = biological target: Short transient receptor potential channel 4 (Mus musculus) (UniProt Q9QUQ5); experiment: block of DAMGO-driven TRPC4 calcium entry – cell-based, HEK293 TRPC4/mu-opioid, Fluo-4 calcium, dose response (AID 434942;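 active means primary screen inhibitor hit that blocks the TRPC4 channel at some tested dose, yielding a dose curve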)
[10] = biological target: Short transient receptor potential channel 6 (Mus musculus) (UniProt Q61143); experiment: TRPC6 blockade by TRPC4 inhibitor hits – cell-based, HEK293, membrane potential dye, duplicate, selectivity assay for TRPC4 inhibitor project, confirmation (AID 434948;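 active means active in primary screen and both duplicates, each dropping signal beyond three positive-control SD with fluorescence still positive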); conditions: HEK293 TRPC6, membrane potential dye fluorescence, at 10 µM, stimulated with maximal-effect acetylcholine; active compounds read high
Chain of Short transient receptor potential channel 6 (Mus musculus) (Q61143 whole entry, looked up): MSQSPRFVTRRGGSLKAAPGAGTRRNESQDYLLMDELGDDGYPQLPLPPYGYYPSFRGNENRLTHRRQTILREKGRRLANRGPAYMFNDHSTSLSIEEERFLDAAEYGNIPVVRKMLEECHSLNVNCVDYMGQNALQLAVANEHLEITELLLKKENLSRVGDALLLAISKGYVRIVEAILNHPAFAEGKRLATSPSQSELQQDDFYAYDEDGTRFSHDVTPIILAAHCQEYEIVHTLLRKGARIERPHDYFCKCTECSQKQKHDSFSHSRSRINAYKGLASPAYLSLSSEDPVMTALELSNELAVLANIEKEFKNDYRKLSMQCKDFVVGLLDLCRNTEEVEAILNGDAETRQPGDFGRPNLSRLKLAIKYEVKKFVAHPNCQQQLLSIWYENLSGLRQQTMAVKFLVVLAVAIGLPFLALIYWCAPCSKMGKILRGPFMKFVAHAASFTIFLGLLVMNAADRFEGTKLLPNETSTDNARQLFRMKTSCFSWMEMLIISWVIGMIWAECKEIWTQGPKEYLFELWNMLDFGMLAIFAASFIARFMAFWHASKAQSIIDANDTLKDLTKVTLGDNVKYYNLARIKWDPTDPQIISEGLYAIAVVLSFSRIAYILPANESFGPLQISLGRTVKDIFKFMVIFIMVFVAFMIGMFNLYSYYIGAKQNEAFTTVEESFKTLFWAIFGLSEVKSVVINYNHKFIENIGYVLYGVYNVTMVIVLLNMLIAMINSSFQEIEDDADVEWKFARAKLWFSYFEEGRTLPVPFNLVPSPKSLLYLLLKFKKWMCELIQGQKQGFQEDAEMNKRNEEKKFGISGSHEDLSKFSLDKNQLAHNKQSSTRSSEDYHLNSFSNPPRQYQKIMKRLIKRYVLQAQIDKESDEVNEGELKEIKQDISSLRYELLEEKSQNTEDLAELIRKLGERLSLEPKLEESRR

[11] = biological target: Short transient receptor potential channel 6 (Mus musculus) (UniProt Q61143); experiment: TRPC6 opening by TRPC4 activator hits – cell-based, HEK293, membrane potential dye, duplicate, selectivity assay for TRPC4 activator project, confirmation (AID 434950;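 active means membrane potential signal rise above negative control mean plus 3 SD in both duplicates, also active in the earlier TRPC4 screen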); conditions: HEK293 TRPC6, membrane potential fluorescence, at 10 µM; activation: active compounds read high; outcome: activation
[12] = biological target: Short transient receptor potential channel 6 (Mus musculus) (UniProt Q61143); experiment: positive modulators of mouse TRPC6 channel – HEK293 cells, membrane potential dye, duplicate, selectivity assay for TRPC4 potentiator project, confirmation (AID 434952;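 active means compound raising the membrane signal above positive-control mean plus 3 SD in both repeats, and a primary screen hit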); conditions: HEK293 TRPC6, membrane potential dye fluorescence, at 10 µM, maximal acetylcholine added after compound; active compounds read high
[13] = biological target: Short transient receptor potential channel 4 (Mus musculus) (UniProt Q9QUQ5); experiment: calcium flux activators in TRPC4/5HT1a cells, counter-screen for TRPC4 activator project, cell-based, second counter screen, HEK293 TRPC4/5HT1a, Fluo-4 (AID 434977;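 active means calcium signal rise above buffer-control mean plus 5 SD in both duplicates, and also a hit in the primary screen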); conditions: Fluo-4 calcium flux, at 10 µM; active compounds read high
[14] = serotonin-gated TRPC4 signal block – cell-based, second counter screen, HEK293 TRPC4/5HT1a, Fluo-4, counter-screen for TRPC4 inhibitor project, confirmation (AID 434978;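 active means primary screen active whose calcium signal fell more than 3 SD beyond the full-serotonin control mean in both duplicate plates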;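 further: serotonin given first at submaximal then at maximal dose after compound preincubation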); conditions: Fluo-4 calcium flux, at 10 µM, serotonin added to trigger calcium flux; active compounds read high
[15] = tested on: TRPC4 (mouse), co-expressed with 5HT1a in HEK293; experiment: enhancement of serotonin-evoked TRPC4 response – cell-based, second counter screen, HEK293 TRPC4/5HT1a, Fluo-4, counter-screen for TRPC4 potentiator project, confirmation (AID 434979;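 active means signal rise over 3 SD above mean of control wells given weak agonist, in both repeats and first screen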); conditions: Fluo-4 calcium flux, at 10 µM, serotonin added at its EC20 dose; active compounds read high
[16] = nonspecific calcium rise without TRPC4 – cell-based, HEK293 mu-opioid receptor line, counter-screen for TRPC4 activator project, confirmation (AID 449723;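 active means hit in primary screen, with calcium signal over 5 SD above buffer well mean in both duplicates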;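 further: counter screen cells carry the mu-opioid receptor alone and lack TRPC4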); conditions: HEK293 mu-opioid cells, Fluo-4 calcium fluorescence, at 10 µM; active compounds read high
[17] = nonspecific potentiation of DAMGO calcium response – cell-based, HEK293 mu-opioid receptor line, counter-screen for TRPC4 allosteric potentiator project, confirmation (AID 449724;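 active means calcium signal rise more than 3 SD above the low-dose agonist control mean, in both duplicate plates and the primary screen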); conditions: HEK293 mu-opioid receptor cells, Fluo-4 calcium flux, at 10 µM, compound added before EC20 DAMGO stimulus; active compounds read high

Measured: potentiation

Clc1ccc2[nH]c3c(c2c1)CNCC3
active: [3] 10% | [4] 12%
inactive: all other assays above

CCCCOc1ccc(CSC(=N)N)cc1[N+](=O)[O-]
active: [15] 22.3%
inactive: all other assays above

OCCNc1nc(Nc2ccccc2)nc2ccccc12
inactive: all assays above

Cn1c(=O)c2c(nc(CN3CCc4ccccc4C3)n2Cc2ccccc2)n(C)c1=O
active: [3] 40% | [15] 97.6%
inactive: all other assays above

CN(C)CCCOC(=O)c1ccc(Cl)cc1Cl
active: [3] 16% | [4] 8% | [15] 18.3%
inactive: all other assays above

Cc1cc(=O)oc2cc(NC(=S)NCc3ccccn3)ccc12
inactive: all assays above

CC(Nc1nc(N2CCCC2)nc2ccccc12)c1ccccc1 (stereo unspecified)
inactive: all assays above

N=c1c(C(=O)NCC2CCCO2)cc2c(=O)n3ccccc3nc2n1Cc1ccc(Cl)cc1 (stereo unspecified)
active: [4] 57% | [15] 61%
inactive: all other assays above

From PubChem BioAssay
